Test results: PubChem BioAssay AID651820 (National Center for Advancing Translational Sciences (NCATS), 2012)
About 12,000 (3.5%) of roughly 340,000 compounds were called active. Not shown: some 18% with an inconclusive outcome. The call rests on the fitted dose curve; in most records, active means well fitted inhibition curve with a large enough effect; inconclusive means small, poorly fitted or top-dose-only effect, or another doubt; inactive means no such curve, though single readings can be large or run the other way. Only a selection was taken, and actives are over-represented in it overall.

Experiment: qHTS Assay for Inhibitors of Hepatitis C Virus (HCV)
Details: Huh7.5.1 HCVcc-Cre infection, luciferase reporter, 44 h; series mostly up to 41.8 µM; activity change, negative = inhibition: at the top concentration
Outline: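 After 44 h co-culture of compound, cells and HCVcc-Cre (~0.5 moi), substrate is added for 15 min at room temperature and luciferase measured over 15 sec. Cells were seeded at 1,000/well and pre-cultured 4 h.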
On the % scale 0 is the no-effect control and ±100 the full control effect; potency means the concentration at half of the fitted maximal effect.

| Structure (SMILES) | activity change, negative = inhibition | Potency |
| --- | --- | --- |
| Cc1ccc2nc(S(=O)(=O)O)[nH]c2c1 | 14.7% (inactive) | – |
| CCN(CC(=O)Nc1ccccc1C(=O)NC1CC1)Cc1cccs1 | 0.258% (inactive) | – |
| CCOCCCNc1nc(-c2ccccc2)nc2ccccc12 | -23.1% (inactive) | – |
| C=CC(=O)Nc1ccc(Nc2ccnc(Nc3ccc(N4CCN(C)CC4)cc3)n2)cc1 | 29.9% [at 8.37 µM] (inactive) | – |
| Nc1cc2c(cc1Br)-c1ccc(F)cc1C2=O | – | 12.6 µM (active) |
| COC(=O)CCc1sc(Nc2ccc(Br)cc2)nc1-c1ccc(OC)cc1 | 7.69% (inactive) | – |
| Cc1ccc(C2=CSC3=NS(=O)(=O)CCN23)cc1C | 2.87% (inactive) | – |
| O=C(NC(Nc1nc2ccc([N+](=O)[O-])cc2s1)(C(F)(F)F)C(F)(F)F)c1ccccc1 | – | 0.562 µM (active) |
| O=C(c1cccc(C(=O)N2CCN(c3ccc(F)cc3)CC2)c1)N1CCN(c2ccc(F)cc2)CC1 | – | 11.2 µM (active) |
| O=C(Nc1cccc(C(F)(F)F)c1)c1ccc(N2CCNCC2)c([N+](=O)[O-])c1 | – | 12.6 µM (active) |
| CN(C(=O)CSc1nnc(-c2ccc(C(C)(C)C)cc2)n1C)C1CCS(=O)(=O)C1 (centres undefined) | 6.07% (inactive) | – |
| CC(=O)Nc1ccc(S(=O)(=O)Nc2nc(-c3ccc(C(C)(C)C)cc3)cs2)cc1 | 15.6% (inactive) | – |
| CN(C)C(=O)CCc1ccc2c3c([nH]c2c1)[C@]1(C)[C@@H](C(=O)N2CCOCC2)C[C@H](CC(=O)NCCc2ccccn2)C(=O)N1CC3 | -17.8% (inactive) | – |
| COC(=O)[C@]1(Cc2ccccc2)N[C@H](CN(C)S(=O)(=O)c2ccc(OC(F)(F)F)cc2)[C@@H]2C(=O)N(Cc3ccccc3)C(=O)[C@@H]21 | – | 7.08 µM (active) |
| c1ccc(-c2nc(NCc3ccco3)c3ccccc3n2)cc1 | – | 10 µM (active) |
| O=C(N[C@@H](Cc1ccccc1)C(=O)OCc1ccccc1)c1nc[nH]c1C(=O)NC1CCNCC1 | 16.1% (inactive) | – |
| COc1cccc(CNC(=O)c2n[nH]c3ccccc23)c1 | -2.04% (inactive) | – |
| CCc1cc2c(SCC(=O)Nc3ncc(Cl)c(C)c3Cl)ncnc2s1 | -1.3% (inactive) | – |
| Cc1noc(C)c1C(=O)OC(C)C(=O)Nc1ccc2c(c1)OCO2 (centres undefined) | 7.1% (inactive) | – |
| CCOc1ccc(C(CCc2ccccc2)NC(=O)c2ccc(OC)c(OC)c2)cc1OCC (centres undefined) | – | 10 µM (active) |
| CCOc1ncccc1C(=O)OCC(=O)Nc1cccc(S(=O)(=O)N2CCCCCC2)c1 | -5.14% (inactive) | – |
| COC(=O)c1c(NC(=O)C2CC(C)=C(C)CC2C(=O)O)sc2c1CCCCC2 (centres undefined) | 0.726% (inactive) | – |

| Structure (SMILES) | activity change, negative = inhibition | Potency |
| --- | --- | --- |
| CCOc1ccc(C(O)Cc2nc3ccccc3n2C)cc1 (centres undefined) | 11.1% (inactive) | – |
| CCCn1c(=NC(C)=O)c(C(=O)OCC)cc2c(=O)n3ccccc3nc21 | -22.4% (inactive) | – |
| COc1ccc(CNC(=O)CN2C(=O)NC3(CCCc4sccc43)C2=O)cc1 (centres undefined) | 7.77% (inactive) | – |
| COc1cccc(CC2(CO)CCCN(Cc3ccc(OC(F)F)cc3)C2)c1 (centres undefined) | -16% (inactive) | – |
| CCCCn1c(N)c(N(CCC(C)C)C(=O)CC2OC(=O)c3ccccc32)c(=O)[nH]c1=O (centres undefined) | 17.9% (inactive) | – |
| CC1CCCCC12NC(=O)N(CC(=O)OCc1c(F)cccc1Cl)C2=O (centres undefined) | 12.2% (inactive) | – |
| O=C(Nc1ccc(Cl)cn1)c1cnn2cccnc12 | 10.6% (inactive) | – |
| CCn1ccnc1CN(C)C(=O)c1cc(COc2ccc(-n3cncn3)cc2)on1 | -21% (inactive) | – |
| CCc1nc2ccccc2c(C(=O)NCc2ccc(OC)cc2)c1C | -0.211% (inactive) | – |
| COCCN(C(=O)CSCc1ccc(C)cc1)c1c(N)n(CC(C)C)c(=O)[nH]c1=O | -7.8% (inactive) | – |
| O=C(NN=Cc1ccc(N2CCOCC2)cc1)c1cc2ccccc2cc1O | -0.628% (inactive) | – |
| Cc1ccc(-n2nc3cc(Cl)c(NC(=O)c4ccco4)cc3n2)cc1 | -13.6% (inactive) | – |
| Cc1noc(C)c1CSCC(=O)Nc1ccc(Br)cc1Cl | -2.49% (inactive) | – |
| O=[N+]([O-])c1ccc(N=NNc2ccc([N+](=O)[O-])cc2)cc1 | 1.27% (inactive) | – |
| CC(=O)N1CCc2ccc(N)cc21 | 18% (inactive) | – |
| Cc1cccc(-n2ncc(Cl)c(Cl)c2=O)c1 | – | 11.2 µM (active) |
| O=C(COC(=O)COc1cc(Cl)c(Cl)cc1Cl)NC1CC1 | 0.0616% (inactive) | – |
| Cc1ccc(C)c(NC(=O)COC(=O)Cn2c(C)csc2=O)c1 | 11.3% (inactive) | – |
| CCN(CC)S(=O)(=O)c1ccc2nc(CSc3nnnn3-c3ccc(O)cc3)[nH]c2c1 | -16.9% (inactive) | – |
| CC(C)(C)c1ccc(C(=O)NCc2ccco2)cc1 | -7.43% (inactive) | – |
| CN(C)S(=O)(=O)c1ccc(C(=O)NCC(C)(C)N2CCOCC2)cc1 | 14.9% (inactive) | – |
| O=C(COc1ccc(Br)cc1F)NCC1(N2CCCCC2)CCCCC1 | -7.28% (inactive) | – |

| Structure (SMILES) | activity change, negative = inhibition | Potency |
| --- | --- | --- |
| CCOc1ccc(-c2n[nH]c(C)c2-c2ccccn2)c(O)c1 | -17.4% (inactive) | – |
| COc1ccc(CC(=O)Nc2nc(-c3ccc(F)c(F)c3)cs2)cc1OC | – | 4.47 µM (active) |
| COc1ccccc1NC(=O)COC(=O)COc1ccccc1F | 1.95% (inactive) | – |
| CN(C)C(=O)Oc1ccc2c(c1)O/C(=C\c1ccccc1)C2=O | -25.2% (inactive) | – |
| O=C(CSc1nc(-c2ccco2)cc(C(F)(F)F)n1)N1CCc2ccccc2C1 | – | 11.2 µM (active) |
| Cc1ccc(C(=O)Nc2ncccc2C)cc1S(=O)(=O)N1CCOCC1 | 11% (inactive) | – |
| COC(=O)c1ccc(C)c(NC(=O)Cn2c(C)csc2=O)c1 | 4.64% (inactive) | – |
| Cc1cc(C)cc(NC(=O)C(c2ccccc2)N2CCN(CC(=O)N3CCCC3)CC2)c1 (centres undefined) | -20.3% (inactive) | – |
| Cc1ccc(S(=O)(=O)NC(=O)Nc2nc(-c3ccc(F)c(F)c3)cs2)cc1 | -7.66% (inactive) | – |
| Cc1cccc(Nc2nnc(SCC(=O)c3c(N)n(C4CC4)c(=O)[nH]c3=O)s2)c1C | -9.86% (inactive) | – |
| CN1CCc2c(sc3c2c(NCc2ccco2)nc2nnnn23)C1 | – | 10 µM (active) |
| C=C(C)CNc1cc(S(=O)(=O)N2CCOCC2)ccc1Oc1ccccc1 | -4.73% (inactive) | – |
| Cc1ccc(S(=O)(=O)N2[C@@H](c3cccc4ccccc34)C(C(=O)O)=C[C@H]2C(C)(C)C)cc1 | 10.4% (inactive) | – |
| Cc1cc2nc3n(c2cc1C)CC1CC(C(=O)NCCC(C)C)N(C)C31 (centres undefined) | 20.5% (inactive) | – |
| CN(C)c1ccc(CSc2ccccc2)cc1 | 8.39% (inactive) | – |
| CCN(CC)c1ccc(/C=N/NC(=O)c2cnccn2)c(O)c1 | – | 3.55 µM (active) |
| COc1ccccc1CC(=O)Nc1ccc(S(=O)(=O)N2CCCC2)cc1 | -19.2% (inactive) | – |
| Cc1cc2cc(CNC(=O)c3ccc(S(=O)(=O)N4CCOCC4)cc3)ccc2[nH]1 | -2.6% (inactive) | – |
| COc1ccc(/C=C/C2=CC(C)(C)NC(=S)N2)c(OC)c1 | – | 14.1 µM (active) |
| O=C(C[C@H]1C[C@H](C(=O)N2CCOCC2)[C@@]2(CCC3CCCC3)c3[nH]c4ccc(Cl)cc4c3CCN2C1=O)NCc1ccco1 | 43.8% (inactive) | – |
